# Data published in PubChem BioAssay AID449762 (Southern Research Specialized Biocontainment Screening …, 2010).
# The campaign covered roughly 330,000 compounds. About 1,900 (0.58%) were called active. Roughly 4% stayed inconclusive and do not appear here. Not all results are given here. Entries with a potency or affinity are not part of this list. Values without a mark were called inactive. Cut-off read from the data, not from the text of the source: inconclusive = inhibition above about 70% without an active follow-up result; inactive = below that.
# Experiment: M. tuberculosis growth inhibition, HTS (AID 449762);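 note: bacterial growth assessed after seven days of incubation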
# Details: M. tuberculosis H37Rv growth inhibition, 7H9 media; at 25 µM; hits give high values
row,SMILES,inhibition
1,NC(=O)CCN(Cc1ccccc1)S(=O)(=O)c1ccccc1,-1.39%
2,CCCCNC(=O)COC(=O)CNC(=O)c1cc(Cl)cc([N+](=O)[O-])c1,6.26%
3,C=CCn1cnc2c(oc3ccccc32)c1=O,0.22%
4,c1ccc(CNc2ncnc3c2cnn3-c2ccccc2)cc1,-6.95%
5,CCCCNc1ncnc2c1cnn2-c1ccccc1,11.5%
6,c1ccc(-n2ncc3c(N4CCCCC4)ncnc32)cc1,-3.33%
7,CCN1CCN(c2ncnc3c2cnn3-c2ccccc2)CC1,-10%
8,CC(C)(C)c1ccc(-c2noc(C(=O)NN)n2)cc1,-2.97%
9,NS(=O)(=O)c1ccc(NC(=O)COC(=O)CN2C(=O)C3CC=CCC3C2=O)cc1 (stereo unspecified),-21.8%
10,Cn1cc(C(=O)c2ccccc2)cc1-c1nc2ccccc2n1C,24.3%
11,Cn1cc(C(=O)c2ccc(F)cc2)cc1-c1nc2ccccc2n1C,65.4%
12,O=C(COC(=O)c1ccccn1)Nc1ccc2c(c1)OCCO2,-1.75%
13,CNC(=O)COc1ccc(Nc2nnc(-c3ccc(C)c(S(N)(=O)=O)c3)c3ccccc23)cc1,3.37%
14,CC(=O)c1ccc(NC(=O)C(C)OC(=O)c2cccc(-n3cnnn3)c2)cc1 (stereo unspecified),-2.06%
15,CCOC(=O)c1cn(Cc2ccc(Cl)cc2Cl)c2cc(C)nn2c1=O,-10.3%
16,COc1ccc(-c2cn(Cc3cccc(OC)c3)nn2)cc1,-1.15%
17,CCCCCc1ccc(-c2cn(Cc3ccc(C)cc3)nn2)cc1,2.43%
18,CCN(C(=O)COC(=O)c1cc(-c2ccc3cc(OC)ccc3c2)nc2ccccc12)C1CCS(=O)(=O)C1 (stereo unspecified),12.4%
19,CN1N=C(/C=C/c2ccccc2)CCC1=O,-6.09%
20,Cc1c(O)ccc2c(O)c(NC(=O)c3ccc4c(c3)CCC(C)(C)O4)c(=O)oc12,1.87%
21,COC1C(OC(=O)c2ccc(C)[nH]2)C(O)C(Oc2ccc3c(O)c(NC(=O)c4ccc(O)c(CC=C(C)C)c4)c(=O)oc3c2Cl)OC1(C)C (stereo unspecified),-2.53%
22,COc1ccc([C@H]2CC(=O)C=C(c3cccc(CO)c3)C2)cc1,-3.53%
23,COc1cc(NC(=O)C/C(C)=N/NC(=O)Cc2ccccc2)c(OC)cc1Cl,9.08%

row,SMILES,inhibition
1,COc1cc(NC(=O)C/C(C)=N/NC(=O)c2cccc(O)c2)c(OC)cc1Cl,-0.8%
2,COc1ccc(NS(=O)(=O)c2ccc(NC(=O)C3CCCO3)cc2)cc1 (stereo unspecified),-9.85%
3,COc1cccc(C2(C)NC(=O)N(CC(=O)Nc3ccc(N4CCOCC4)cc3)C2=O)c1 (stereo unspecified),-10%
4,CCCCOc1cccc(C(=O)Nc2ccc(NC(=O)c3cccs3)cc2)c1,2.91%
5,Cc1ccccc1NCc1nc2ccccc2n1C,2.8%
6,Cn1c(CNc2ccc(O)cc2)nc2ccccc21,-0.5%
7,CC(=O)Nc1ccc(N2CCCCC2)cc1,1.6%
8,CC(=O)Nc1ccc(S(=O)(=O)Nc2ccc(N3CCOCC3)cc2)cc1,1.49%
9,O=C(O)c1cccc(N2C(=O)C3C4C=CC(C4=C(c4ccccc4)c4ccccc4)C3C2=O)c1 (stereo unspecified),4.23%
10,CC(=O)C[C@@H](O)CC(=O)[C@@H]1OC(=O)CCCCCCCCc2ccccc21,0.55%
11,CCC(C)(C)NC(=O)C(c1ccncc1)N(Cc1ccc(C)cc1)C(=O)c1csnn1 (stereo unspecified),-0.23%
12,N#CCNc1ccc([N+](=O)[O-])cc1C#N,2.63%
13,COc1cc2c(cc1OC)C(C)N(C(=O)c1cc3c(s1)-c1c(C)cccc1OC3)CC2 (stereo unspecified),60.6%
14,Cc1ccc(C(=O)N/C(=C\c2cccc([N+](=O)[O-])c2)C(=O)OCN2C(=O)c3ccccc3C2=O)cc1,9.25%
15,Cc1ccc(C(=O)N/C(=C/c2ccco2)C(=O)O)cc1,0.79%
16,NN/C(=C\[N+](=O)[O-])Nc1ccccc1,69.9%
17,CS/C(=C\[N+](=O)[O-])Nc1ccc(Cl)cc1,55.3%
18,CC(Sc1nnc(-c2cccs2)n1-c1ccccc1)C(=O)NCc1ccc2c(c1)OCO2 (stereo unspecified),-16.1%
19,CCCCOc1ccc(C(=O)Nc2ccc(N3CCN(C(=O)C(C)C)CC3)cc2)cc1,11.1%
20,Cc1cc(OC2CCCCC2)nc(-c2ccccc2O)n1,-9.08%
21,Cc1cc(Nc2ccccc2Cl)nc(-c2ccccc2O)n1,57.3%
22,O=C(Cn1ncc(Cl)c(Cl)c1=O)N1CCOCC1,2.21%
23,O=C(Cn1nc(Cl)nc1Cl)c1ccc2c(c1)OCCO2,60.7%

row,SMILES,inhibition
1,CCOC(=O)c1sc(=NC(=O)c2ccc(C)c(C)c2)n(C)c1C,31.6%
2,O=C(N/N=C/c1cccnc1)c1sc2ccccc2c1Cl,66%
3,O=C(N/N=C/c1c[nH]c2ccccc12)c1sc2ccccc2c1Cl,1.35%
4,CC(=O)NCCc1nc2cc(NC(=O)c3ccccc3Cl)ccc2n1C,-3.12%
5,Cc1cc(C(C)(C)C)oc1C(=O)OCC(=O)NC1CCCCC1,7.47%
6,CN1C(=O)[C@@H]2C[C@@]3([C@@]45C[C@H]6C(=O)N(C)[C@@H](Cc7ccccc7)C(=O)N6[C@@H]4Nc4ccccc45)c4ccccc4N[C@H]3N2C(=O)[C@@H]1Cc1ccccc1,11.8%
7,CS(=O)(=O)N1c2ccccc2[C@]2([C@@]34C[C@H]5C(=O)N[C@@H](Cc6ccccc6)C(=O)N5[C@@H]3N(S(C)(=O)=O)c3ccccc34)C[C@H]3C(=O)N[C@@H](Cc4ccccc4)C(=O)N3[C@H]12,-2.63%
8,CCCCC1S/C(=N/N=C/c2ccco2)NC1=O (stereo unspecified),4.46%
9,CCC(=O)OCC(=O)N=c1sccn1Cc1ccc(C)cc1,6.77%
10,Cc1ccc(Cn2ccsc2=NC(=O)COC(=O)C(C)C)cc1,-7.15%
11,COc1ccccc1CN1CC(C(=O)N(C)CCc2nc3ccc(F)cc3[nH]2)CCC1=O (stereo unspecified),8.31%
12,CN(Cc1nc2ccccc2[nH]1)C(=O)C1CCC(=O)N(CCc2cccc(F)c2)C1 (stereo unspecified),-0.88%
13,Cc1cccc(NC(=S)NCC(C)CSc2ccc(Cl)cc2)c1 (stereo unspecified),10.5%
14,COc1cccc(C2NC(=O)NC(C)=C2C(=O)OCC2CCCCC2)c1 (stereo unspecified),-17.1%
15,O=C(CSc1cccc(C(F)(F)F)c1)Nc1ccc(Cl)cc1Cl,-3.06%
16,COC(=O)[C@H](CC(C)C)NC(=O)N1CCN(c2cccc(C(F)(F)F)c2)CC1,1.6%
17,COC(=O)[C@@H](NC(=O)N1CCN(c2cccc(C(F)(F)F)c2)CC1)C(C)C,5.31%
18,Clc1ccccc1-c1nnc2n1CCCCC2,-3.29%
19,Oc1ccccc1-c1nnc2n1CCCCC2,-9.99%
20,CCOc1cc(N2CCOCC2)c(OCC)cc1NC(=O)CN1C(=O)NC(C)(C2CC2)C1=O (stereo unspecified),8.07%
21,Cc1ccc(C)c(Nc2ccc(C(=O)NCCc3ccccc3)cn2)c1,4.16%
22,O=C(CCN=C1NS(=O)(=O)c2ccccc21)Nc1ccc(F)cc1Cl,7.31%
23,c1ccc2c(c1)CCN(c1nc3cc4c(cc3s1)OCO4)C2,38.1%

row,SMILES,inhibition
1,c1ccc(N2CCN(c3nc4cc5c(cc4s3)OCCO5)CC2)cc1,5.85%
2,COc1ccc(S(=O)(=O)N2CCN(CC(=O)N3CCc4ccccc4C3)CC2)cc1OC,-1.57%
3,CCCC(=O)NNC(=O)CC(=O)Nc1ccccc1C(=O)O,2.33%
4,O=C(NC(=S)Nc1cccc2ncccc12)c1ccccc1,0.24%
5,O=C(NC(=S)Nc1cccc2cnccc12)c1ccccc1,5.56%
6,CNC(=O)Cc1nc2ccccc2n1CC(=O)Nc1cc(C)cc(C)c1,-9.59%
7,COc1ccc(CN2[C@@H](CC(C)=O)c3cc(C(F)(F)F)ccc3S2(=O)=O)cc1,-4.65%
8,Cc1nnnn1-c1ccc(CC(=O)O)cc1,-0.97%
9,Cc1ccc(CSc2nnc(CCNC(=O)OC(C)(C)C)o2)cc1,6.64%
10,CC(C)(C)OC(=O)NCCCCCc1nnc(SCc2ccccc2)o1,68.1%
11,CCCCn1c(O)c(C(=O)/C=C/c2ccc3c(c2)OCO3)c(=O)[nH]c1=O,1%
12,O=C(/C=C/c1c[nH]c2ccccc12)c1c(O)n(CCc2ccccc2)c(=O)[nH]c1=O,35.3%
13,COCCNC(=O)c1ccc(NC(=O)C2(c3ccccc3)CCCC2)cc1,40.9%
14,CCn1c(CSCc2ccc(C)cc2)n[nH]c1=S,3.1%
15,CC1(C)CCC[C@]2(C)[C@H]3Cc4cc(O)ccc4O[C@]3(C)CC[C@@H]12,6.49%
16,Cc1cc(/C=N/n2cnnc2)c(C)n1-c1ccc(Cl)cc1,-4.08%
17,Cc1cc(/C=N/n2cnnc2)c(C)n1-c1ccc(OCc2ccc(F)cc2)cc1,-2.12%
18,O=C(CCCC(=O)OCC(=O)c1ccc(Cl)cc1)NC1CCCCC1,30.8%
19,COc1ccc(C2(C#N)CCC(=O)N2c2ccccc2)cc1 (stereo unspecified),5.44%
20,COC(=O)CCc1sc(Nc2ccccc2)nc1-c1ccc(OC)cc1,52.4%
21,COc1ccc(Nc2nc(-c3ccc(OC)cc3)c(CCC(=O)O)s2)cc1,26.3%
22,O=C(CCCN1C(=O)c2ccccc2C1=O)N1CCN(c2ccccn2)CC1,-8.5%
